# From the supplement of paper PMC10849652
# The full data set covers some 8,800 targets. This sample favours those with a hit. About 0.5% of all pairs of compound and target were hits. Values without a mark were called inactive.
# Compound: NC(=O)c1cnc(N[C@@H]2CCCC[C@@H]2N)nc1Nc1cccc(-n2nccn2)c1
# Assay: log2 fold change, soluble protein after heating vs DMSO (PISA); higher = thermal stabilisation; K562 lysate, 10 uM; active = over 0.2 and 3.5 SD of the protein, either way, in both replicates (recomputed)
# In short: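 Log-two fold change in thermal stability relative to solvent controls is reported from duplicates. For each sample, crude K562 extract from dounce-homogenised pellets in PBS pH 7.4 with 1 mM MgCl2, at 1 mg/mL protein, was treated with 10 μM compound for 30 min. Aliquots heated for 3 min across 48°C-58°C were pooled, brought to 0.5% NP-40 at 4°C and cleared at 21,000xg for 90 min. The supernatant was quantified by TMTpro 16plex LC-MS/MS with channel sums equalised.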
# Sequence of UniProt P53814 (P53814 whole entry, looked up): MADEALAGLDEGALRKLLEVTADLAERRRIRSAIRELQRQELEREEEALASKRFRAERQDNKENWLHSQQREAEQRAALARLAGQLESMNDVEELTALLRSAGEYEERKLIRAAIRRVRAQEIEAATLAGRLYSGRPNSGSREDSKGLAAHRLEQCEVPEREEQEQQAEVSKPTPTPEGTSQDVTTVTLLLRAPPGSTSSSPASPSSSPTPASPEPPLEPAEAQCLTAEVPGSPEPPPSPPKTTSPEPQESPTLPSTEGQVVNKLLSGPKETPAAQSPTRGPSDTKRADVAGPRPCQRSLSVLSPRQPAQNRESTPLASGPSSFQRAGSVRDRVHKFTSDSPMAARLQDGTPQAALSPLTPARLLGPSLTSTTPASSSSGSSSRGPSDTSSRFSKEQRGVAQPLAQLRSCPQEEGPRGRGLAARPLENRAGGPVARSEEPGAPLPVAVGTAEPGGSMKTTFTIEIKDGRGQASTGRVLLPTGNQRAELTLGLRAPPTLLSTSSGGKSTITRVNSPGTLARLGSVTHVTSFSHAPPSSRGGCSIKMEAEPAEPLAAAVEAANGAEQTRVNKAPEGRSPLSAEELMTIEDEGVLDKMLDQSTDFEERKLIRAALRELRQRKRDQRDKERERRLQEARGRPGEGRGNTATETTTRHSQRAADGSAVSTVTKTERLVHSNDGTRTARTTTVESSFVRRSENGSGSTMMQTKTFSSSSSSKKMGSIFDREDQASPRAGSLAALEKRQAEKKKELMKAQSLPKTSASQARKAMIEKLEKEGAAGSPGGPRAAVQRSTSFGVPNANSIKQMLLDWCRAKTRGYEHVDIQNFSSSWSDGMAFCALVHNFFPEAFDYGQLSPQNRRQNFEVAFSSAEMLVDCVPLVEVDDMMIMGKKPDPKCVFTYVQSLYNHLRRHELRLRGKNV
# Sequence of UniProt Q9H2D1 (Q9H2D1 whole entry, looked up): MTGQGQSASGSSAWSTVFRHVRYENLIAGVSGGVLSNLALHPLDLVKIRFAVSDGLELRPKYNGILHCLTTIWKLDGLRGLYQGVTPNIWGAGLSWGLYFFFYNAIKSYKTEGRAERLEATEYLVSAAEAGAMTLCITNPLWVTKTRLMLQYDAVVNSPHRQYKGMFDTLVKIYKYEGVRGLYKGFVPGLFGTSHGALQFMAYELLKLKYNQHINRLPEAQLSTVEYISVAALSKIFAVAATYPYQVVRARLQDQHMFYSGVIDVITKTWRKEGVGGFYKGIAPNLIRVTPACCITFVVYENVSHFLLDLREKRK
# Sequence of UniProt P29353 (P29353 whole entry, looked up): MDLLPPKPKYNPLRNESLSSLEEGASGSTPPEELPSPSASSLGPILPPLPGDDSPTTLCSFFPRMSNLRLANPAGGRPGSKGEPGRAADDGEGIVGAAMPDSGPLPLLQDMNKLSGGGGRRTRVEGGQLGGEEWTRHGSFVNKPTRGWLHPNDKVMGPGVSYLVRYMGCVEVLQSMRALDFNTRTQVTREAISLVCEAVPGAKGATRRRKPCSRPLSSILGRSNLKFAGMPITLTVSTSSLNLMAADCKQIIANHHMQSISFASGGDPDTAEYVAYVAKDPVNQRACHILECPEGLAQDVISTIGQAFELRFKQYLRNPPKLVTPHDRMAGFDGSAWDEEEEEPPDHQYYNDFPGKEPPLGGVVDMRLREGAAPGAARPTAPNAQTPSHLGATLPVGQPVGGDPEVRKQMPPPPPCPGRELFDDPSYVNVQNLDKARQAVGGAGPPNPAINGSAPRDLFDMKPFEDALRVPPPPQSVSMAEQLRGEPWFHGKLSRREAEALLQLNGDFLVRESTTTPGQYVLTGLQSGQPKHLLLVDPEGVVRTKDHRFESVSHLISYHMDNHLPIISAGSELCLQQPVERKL
# Sequence of UniProt Q13573 (Q13573 whole entry, looked up): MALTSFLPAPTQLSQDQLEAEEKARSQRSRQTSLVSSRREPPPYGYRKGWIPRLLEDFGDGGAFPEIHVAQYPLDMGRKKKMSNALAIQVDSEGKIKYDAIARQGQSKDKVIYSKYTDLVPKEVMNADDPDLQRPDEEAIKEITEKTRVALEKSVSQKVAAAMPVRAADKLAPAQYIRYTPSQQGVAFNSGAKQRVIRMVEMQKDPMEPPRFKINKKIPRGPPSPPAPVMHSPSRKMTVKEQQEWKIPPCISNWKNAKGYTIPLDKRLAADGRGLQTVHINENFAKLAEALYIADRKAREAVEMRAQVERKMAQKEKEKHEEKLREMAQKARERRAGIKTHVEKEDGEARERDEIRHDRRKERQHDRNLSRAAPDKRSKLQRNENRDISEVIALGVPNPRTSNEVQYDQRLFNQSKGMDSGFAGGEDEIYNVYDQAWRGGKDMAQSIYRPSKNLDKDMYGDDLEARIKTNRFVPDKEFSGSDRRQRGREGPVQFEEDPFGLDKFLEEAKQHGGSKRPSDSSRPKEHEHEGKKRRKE
# Sequence of UniProt Q86XZ4 (Q86XZ4 whole entry, looked up): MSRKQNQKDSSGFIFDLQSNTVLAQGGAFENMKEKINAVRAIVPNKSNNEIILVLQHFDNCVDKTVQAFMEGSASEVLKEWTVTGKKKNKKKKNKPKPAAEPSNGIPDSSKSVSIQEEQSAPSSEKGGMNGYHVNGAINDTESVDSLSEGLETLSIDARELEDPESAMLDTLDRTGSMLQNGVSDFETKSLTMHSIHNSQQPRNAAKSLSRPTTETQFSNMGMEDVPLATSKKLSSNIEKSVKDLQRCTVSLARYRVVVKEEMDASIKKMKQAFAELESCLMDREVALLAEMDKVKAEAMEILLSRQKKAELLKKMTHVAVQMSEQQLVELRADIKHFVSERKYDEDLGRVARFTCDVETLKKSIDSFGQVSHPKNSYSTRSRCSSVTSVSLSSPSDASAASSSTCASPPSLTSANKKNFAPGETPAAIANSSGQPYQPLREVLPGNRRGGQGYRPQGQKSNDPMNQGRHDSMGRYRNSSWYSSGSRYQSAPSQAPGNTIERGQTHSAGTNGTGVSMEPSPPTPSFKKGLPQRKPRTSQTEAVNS
# Sequence of UniProt Q9NP77 (Q9NP77 whole entry, looked up): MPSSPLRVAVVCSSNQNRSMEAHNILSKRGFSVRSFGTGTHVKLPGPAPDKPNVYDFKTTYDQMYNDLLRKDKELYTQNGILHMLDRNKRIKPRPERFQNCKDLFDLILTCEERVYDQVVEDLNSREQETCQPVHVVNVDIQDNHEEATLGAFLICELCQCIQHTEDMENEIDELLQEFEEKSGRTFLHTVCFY
# Sequence of UniProt Q96DW6 (Q96DW6 whole entry, looked up): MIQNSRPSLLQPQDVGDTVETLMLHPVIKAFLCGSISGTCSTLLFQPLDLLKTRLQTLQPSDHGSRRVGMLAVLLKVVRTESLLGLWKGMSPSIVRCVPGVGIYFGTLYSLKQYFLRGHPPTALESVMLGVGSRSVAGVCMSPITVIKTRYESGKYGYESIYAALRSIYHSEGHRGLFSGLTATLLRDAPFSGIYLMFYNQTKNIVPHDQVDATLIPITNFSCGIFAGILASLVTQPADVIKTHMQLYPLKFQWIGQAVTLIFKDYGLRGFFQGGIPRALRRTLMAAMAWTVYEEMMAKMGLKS
# Sequence of UniProt P49281 (P49281 whole entry, looked up): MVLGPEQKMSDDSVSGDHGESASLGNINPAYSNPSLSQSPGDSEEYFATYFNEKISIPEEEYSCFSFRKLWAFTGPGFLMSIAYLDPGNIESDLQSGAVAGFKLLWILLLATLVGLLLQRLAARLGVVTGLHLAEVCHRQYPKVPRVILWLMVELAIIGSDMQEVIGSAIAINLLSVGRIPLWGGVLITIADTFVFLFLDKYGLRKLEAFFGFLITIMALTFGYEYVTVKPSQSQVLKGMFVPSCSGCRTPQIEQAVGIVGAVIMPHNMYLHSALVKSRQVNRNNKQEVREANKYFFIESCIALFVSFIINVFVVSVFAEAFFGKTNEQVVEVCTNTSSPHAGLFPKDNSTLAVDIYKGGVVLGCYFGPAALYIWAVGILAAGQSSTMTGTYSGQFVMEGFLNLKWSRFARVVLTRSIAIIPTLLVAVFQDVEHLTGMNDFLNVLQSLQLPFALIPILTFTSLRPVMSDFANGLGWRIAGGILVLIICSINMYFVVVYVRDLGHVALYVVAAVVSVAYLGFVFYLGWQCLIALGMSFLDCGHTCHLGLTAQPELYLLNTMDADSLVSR
# Sequence of UniProt O95793 (O95793 whole entry, looked up): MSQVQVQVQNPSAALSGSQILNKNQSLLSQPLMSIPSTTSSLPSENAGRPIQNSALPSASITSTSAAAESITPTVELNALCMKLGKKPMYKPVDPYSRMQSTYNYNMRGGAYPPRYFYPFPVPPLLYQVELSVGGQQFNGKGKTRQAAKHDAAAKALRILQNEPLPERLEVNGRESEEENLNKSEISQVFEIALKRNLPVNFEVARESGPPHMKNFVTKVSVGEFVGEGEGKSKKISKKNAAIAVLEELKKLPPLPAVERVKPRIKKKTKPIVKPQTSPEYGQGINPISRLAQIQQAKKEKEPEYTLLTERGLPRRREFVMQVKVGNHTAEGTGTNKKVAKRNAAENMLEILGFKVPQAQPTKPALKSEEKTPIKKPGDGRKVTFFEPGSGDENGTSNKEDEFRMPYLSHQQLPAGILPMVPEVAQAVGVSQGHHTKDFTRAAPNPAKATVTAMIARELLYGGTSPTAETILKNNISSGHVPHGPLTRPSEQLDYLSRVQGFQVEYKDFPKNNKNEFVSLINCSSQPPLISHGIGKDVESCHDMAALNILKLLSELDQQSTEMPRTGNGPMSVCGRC
# Sequence of UniProt Q8NHG7 (Q8NHG7 whole entry, looked up): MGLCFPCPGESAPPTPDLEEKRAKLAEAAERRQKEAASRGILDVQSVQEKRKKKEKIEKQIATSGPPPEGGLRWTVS
# Sequence of UniProt Q96CQ1 (Q96CQ1 whole entry, looked up): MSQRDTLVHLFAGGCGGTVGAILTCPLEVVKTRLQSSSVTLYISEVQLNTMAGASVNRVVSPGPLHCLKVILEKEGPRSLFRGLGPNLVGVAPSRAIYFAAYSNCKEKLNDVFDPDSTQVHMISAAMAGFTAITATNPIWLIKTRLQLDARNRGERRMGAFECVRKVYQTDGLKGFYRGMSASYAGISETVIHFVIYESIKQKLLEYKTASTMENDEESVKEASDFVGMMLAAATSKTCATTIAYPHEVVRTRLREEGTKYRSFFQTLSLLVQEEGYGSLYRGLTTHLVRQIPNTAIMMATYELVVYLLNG
row,Target,log2 fold change
1,SLC11A2 isoform 3 (UniProt P49281),-0.042
2,SLC12A6 (UniProt Q9UHW9),-0.022
3,TAF9 (UniProt Q16594),0.084
4,SKA1 (UniProt Q96BD8),-0.042
5,SMTN isoform 6 (UniProt P53814),-0.005
6,SHC1 isoform 6 (UniProt P29353),-0.029
7,SPIRE1 (UniProt Q08AE8),0.042
8,SNW1 (UniProt Q13573),-0.01
9,SLC25A32 (UniProt Q9H2D1),-0.029
10,TARBP2 (UniProt Q15633),-0.029
11,SYNE2 isoform 2 (UniProt Q8WXH0),-0.021
12,SMG5 (UniProt Q9UPR3),0.048
13,SH3GL3 isoform 3 (UniProt Q99963),0.024
14,STAU1 (UniProt O95793),0.001
15,SMARCAD1 isoform 2 (UniProt Q9H4L7),0.059
16,SLC25A36 (UniProt Q96CQ1),0.003

row,Target,log2 fold change
1,SMARCA4 (UniProt P51532),0.004
2,SP1 (UniProt P08047),0.008
3,SMG1 (UniProt Q96Q15),0
4,SPHK1 isoform 2 (UniProt Q9NYA1),-0.005
5,SMC1B isoform 3 (UniProt Q8NDV3),-0.005
6,SMG7 (UniProt Q92540),-0.067
7,SLC25A38 (UniProt Q96DW6),-0.138
8,SMC3 (UniProt Q9UQE7),-0.003
9,SVIP (UniProt Q8NHG7),-0.012
10,STK24 (UniProt B4DR80),0.023
11,SPC25 (UniProt Q9HBM1),0.002
12,SPATS2 (UniProt Q86XZ4),-0.005
13,SLC26A6 (UniProt Q9BXS9),0.054
14,SRP54 (UniProt P61011),-0.013
15,SSB (UniProt E7ERC4),-0.108
16,SSU72 (UniProt Q9NP77),-0.013
